# In PubChem BioAssay (Tox21):
# Values joined by “and” are separate entries in the source; they are usually repeats but may differ in a detail not shown here. Equal values may be shown once. Results filed as inconclusive are left out. Active and inactive are the calls of the source. Calls come from the whole dose curve; as a rule, active = well fitted cell-killing curve with a large enough effect in the repeat runs; inconclusive = weak or mixed curves; inactive = flat fitted curve, though single readings scatter.
# Test: qHTS assay to identify small molecule antagonists of the estrogen related receptor (ERR) signaling pathway from Tox21 library - cell viability counter screen (AID 1224834); note: nearly all actives have a fitted effect of over 30% in size
# Details: ERR reporter cells viability, CellTiter-Fluor, 17.5 h; series mostly up to 92.4 µM; viability change, negative = cytotoxic: at the top concentration
# Text: National Center for Advancing Translational Sciences [NCATS]
# NIH Chemical Genomics Center [NCGC]
# U.S. Environmental Protection Agency [EPA]
# National Institutes of Environmental Health Sciences [NIEHS]
# National Toxicology Program [NTP]
# U.S. Food and Drug Administration [FDA]
# Estrogen related receptors (ERRs), the first orphan nuclear receptors discovered, play an important role in the control of cellular energy metabolism. ERRs are required for high-energy production in response to the environmental challenges. ERR-alpha was also identified as an adverse marker for breast cancer progression; ERR-alpha-positive tumors have a poor prognosis. To screen and to identify environmental compounds that perturb the ERR signaling pathways could provide valuable information for potential therapeutic or preventive measures in the treatment of metabolic disease. To differentiate true ERR antagonists or agonist from cytotoxic substances, the assay is multiplexed with cell viability assay.
# Tox21 Assay Protocol Summary:
# The ERR cells were dispensed at 2,000 cells/5 ul/well in 1536-well white plates using a Multidrop dispenser. After the assay plates were incubated at a 37 C/5% CO2 incubator for 6 hours, 23 nL of compounds dissolved in DMSO, positive and negative controls or DMSO only was transferred to the assay plate by a pin tool. The plates were incubated at 37 C for 17.5 hours. 1 ul/well of CellTiter-Fluor reagent was added into the assay plates using a Flying Reagent Dispenser. After 30-minute incubation at 37 C/5% CO2, the fluorescence intensity in the plates was measured using a ViewLux plate reader.
# % is set by controls: 0 for no effect and ±100 for the full control effect; potency is the fitted concentration of half-maximal effect.
SMILES,Potency,"viability change, negative = cytotoxic"
CCCCCCCCCCCCCCCC[N+](C)(C)CC,30.7 µM (active) and 23.7 µM (active),–
CC[N+](CC)(CC)CCOC(=O)C(C1CCCC1)C1CCCC1,–,-0.459% [at 42.5 µM] (inactive)
O=C1OC2(c3ccc(O)cc3Oc3cc(O)ccc32)c2ccc(N=C=S)cc21,–,-3.18% (inactive)
CCCNCCC,–,1.23% (inactive)
Fc1ccc(C(c2ccc(F)cc2)N2CCNCC2)cc1,–,-4.9% [at 42.5 µM] (inactive)
Cc1c2ccccc2c(C)c2c1ccc1ccccc12,27 µM (active) and 54.5 µM (active),–
O=C(O)O,–,-2.55% [at 8.39 µM] (inactive)
OCC(F)(F)F,–,2.37% (inactive)
CC1(C)CC(O)CC(C)(C)N1,–,1.77% (inactive)
CCN(CCN)c1cccc(C)c1,inactive,–
CCCCC(CC)CN1CN(CC(CC)CCCC)CC(C)(N)C1 (stereo not given),–,-12.9% [at 42.5 µM] (inactive)
C#CC1(O)CC[C@H]2[C@@H]3CCC4=CCCC[C@@H]4[C@H]3CC[C@@]21C (stereo not given in full),54.5 µM (active),–
Cc1c(C)c2c(c(C)c1O)CC[C@@](C)(CCC[C@H](C)CCC[C@H](C)CCCC(C)C)O2,–,-0.0411% (inactive)
Cc1c(F)c(N2CCNC(C)C2)cc2c1c(=O)c(C(=O)O)cn2C1CC1 (stereo not given),–,6.27% [at 42.5 µM] (inactive)
CCC(C)n1ncn(-c2ccc(N3CCN(c4ccc(OC[C@H]5CO[C@](Cn6cncn6)(c6ccc(Cl)cc6Cl)O5)cc4)CC3)cc2)c1=O (stereo not given in full),3.76 µM (active),–
O=C(Oc1ccccc1)Oc1ccccc1,–,-6.3% (inactive)
CC1=CCC(=C(C)C)CC1,–,-1.48% (inactive)
CCCC(=O)OCCc1ccccc1,–,5.89% (inactive)
S=c1nccc[nH]1,–,0.257% (inactive)
CCC(C)[O-].CCC(C)[O-].CCOC(=O)/C=C(/C)[O-].[Al+3],–,0.164% (inactive)

SMILES,Potency,"viability change, negative = cytotoxic"
CN(C)Cc1cc(C(C)(C)C)c(O)c(C(C)(C)C)c1,–,-7.65% (inactive)
COc1ccc(NC(=O)CC(C)=O)cc1,–,1.4% (inactive)
C#Cc1ccc(-c2ccccc2F)cc1,–,-0.888% [at 42.5 µM] (inactive)
COC(=O)c1ccccc1C,–,0.412% (inactive)
CC1(C)CCC[C@]2(C)[C@H]3CCO[C@]3(C)CC[C@@H]12,–,-7.08% (inactive)
CCCCCC/C=C\CCCCCCCC(=O)O,–,-0.685% (inactive)
C=CC(=O)OCCOC(=O)C=C,–,0.532% (inactive)
COC(C)=O,–,1.97% (inactive)
CCCCCCCCCCC[C@@H](C[C@@H]1OC(=O)[C@H]1CCCCCC)OC(=O)[C@H](CC(C)C)NC=O,–,-8.63% [at 42.5 µM] (inactive)
Cc1ccc(O)c(O)c1,47.2 µM (active),–
Cc1cccc(C(=O)O)c1O,–,3.47% [at 42.5 µM] (inactive)
C=Cc1ccccc1C=C,–,2.59% [at 240 µM] (inactive)
CC1(C)CCC[C@]2(C)[C@H]3CC(=O)O[C@]3(C)CC[C@@H]12,–,-7.21% (inactive)
CCCCCCC1CCCC(=O)O1 (stereo not given),–,1.11% (inactive)
CCC(COC(=O)CCS)(COC(=O)CCS)COC(=O)CCS,–,0.476% (inactive)
O=[N+]([O-])c1ccc(F)c(Cl)c1,–,-4.67% (inactive)
Cc1ccc(-c2ccccc2)cc1,–,-3.71% (inactive)
CCN1C(=O)c2ccccc2C1Nc1ccc(OCCN2CCCCC2)cc1 (stereo not given),–,-6.99% [at 42.5 µM] (inactive)
Cc1ccc(C)cc1,–,3.67% (inactive)
Cc1c(C)c2c(c(C)c1OC(=O)c1cccnc1)CC[C@@](C)(CCC[C@H](C)CCC[C@H](C)CCCC(C)C)O2,–,4.48% [at 42.5 µM] (inactive)
